The term inhibition denotes the change of the read-out against control, counted positive when it falls.

SMILES strings stand for the structures. Where “and” joins values, the source holds several entries; their conditions need not be identical. Identical values can stand only once. The whole screen tested about 330,000 compounds, of which about 1,900 (0.58%) were called active. About 4% were inconclusive and are not listed. No stated cut-off is given here; in the data, inconclusive means inhibition above about 70% without an active follow-up result; inactive means below that. The list is a sample of the results. Measured potencies and affinities stand elsewhere.

From PubChem BioAssay AID449762 (Southern Research Specialized Biocontainment Screening …, 2010) come the findings set out here.

The experiment in a line: M. tuberculosis growth inhibition, HTS (AID 449762).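 Further: bacterial growth assessed after seven days of incubation.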 The conditions noted are these: M. tuberculosis H37Rv growth inhibition, 7H9 media; at 25 µM; active compounds read high.
For the compound `Cc1cccc(NC(=O)CSc2cccc3cccnc23)c1`, the inhibition was -1.29% (inactive).
The same measure for `O=C(CSc1cccc2cccnc12)Nc1cccc(S(=O)(=O)N2CCOCC2)c1`: -4.53% (inactive); for `COc1ccc(NC(=O)CN(C)C(=O)c2cc(C)on2)cc1`: 2.44% (inactive); for `O=C(OCC(=O)c1ccc[nH]1)C1=COCCO1`: 18.8% (inactive).
As for `O=C(CC(Nc1ccccc1Cl)C(=O)OCC(=O)c1cccs1)c1ccccc1` (stereo not given), the inhibition is 2.88% (inactive).
The value for `Cc1c(Cl)cccc1NC(CC(=O)c1ccccc1)C(=O)OCC(=O)c1cccs1` (stereo not given) was -5.49% (inactive).
The same measure for `O=C(CCC(=O)c1cccs1)OCC(=O)c1ccccc1`: 2.32% (inactive).
The value for `O=C(COC(=O)c1cccs1)c1ccc2c(c1)OCCO2` was -22.5% (inactive); that for `Cc1cc(C(=O)CSc2n[nH]c(N)n2)c(C)n1-c1cccc(F)c1` was -3.82% (inactive); that for `O=C(OCC(=O)c1cccs1)c1ccccc1` was -1.72% (inactive).
For `COC(=O)c1ccc(-n2c(C)cc(C(=O)COC(=O)C3=COCCO3)c2C)cc1`, the inhibition is 48.5% (inactive).
With `COCCCn1c(SCC(=O)N2CCOCC2)nc2cc(Cl)ccc2c1=O`, the inhibition is -3.72% (inactive).
The same measure for `CCOC(=O)CNC(=S)N(Cc1ccccc1)Cc1cccs1`: 2.83% (inactive); for `O=C(CN(Cc1ccccc1Cl)C(=O)c1csnn1)NCCc1ccccc1`: 4.65% (inactive); for `Cc1occc1C(=O)Nc1ccccc1C#N`: -1.21% (inactive).
In the case of `CC(C)CCOC(=O)C1[C@H]2C(=O)N(Cc3cccs3)C[C@]23C=C[C@H]1O3` (stereo not given in full), the inhibition is 0.09% (inactive).
The same measure for `O=c1c2ccccc2ncn1-c1ccc([N+](=O)[O-])cc1[N+](=O)[O-]`: 4.34% (inactive).
In the case of `O=[N+]([O-])c1ccccc1-n1cnc2ccccc21`, the inhibition was 8.38% (inactive).
The value for `COc1cc(C(=O)OCC(=O)NCc2ccccc2)cc(NC(=O)c2ccco2)c1OC` was 6.91% (inactive); that for `C1=C(c2ccccc2)CCN(c2ncnc3nc[nH]c23)C1` was 1.26% (inactive).
The same measure for `COc1ccccc1-n1c(N)c(C(N)=O)sc1=S`: -2.51% (inactive); for `CC(=O)c1ccc(OC(=O)CCc2nc3ccccc3s2)cc1`: -3.41% (inactive).
The same measure for `COC(=O)N1CCN(c2ccc(Cl)c(Cl)c2)CC1`: -0.8% (inactive); for `CCOC(=O)N1CCN(c2ccc(Cl)c(Cl)c2)CC1`: -2.84% (inactive).
Turning to `N#CCCn1cc(C(=O)Nc2ccc(C(=O)O)cc2)c(-c2cc3ccccc3o2)n1`, the inhibition was -8.4% (inactive).
As to `CC(C)C[C@H](CO)Nc1nc(Nc2cccc(Cl)c2)c2ncn(C(C)C)c2n1`, the inhibition was 62.4% (inactive).
`CC(C)n1cnc2c(Nc3cccc(Cl)c3)nc(NCCCO)nc21`: the inhibition was 27% (inactive).
In the case of `CC(C)(C)n1nnnc1CN1CCSCC1`, the inhibition was 1.25% (inactive).
The value for `COC(=O)c1cc(NC2c3ncccc3C(=O)N2Cc2ccccc2)cc(C(=O)OC)c1` (stereo not given) was 2.2% (inactive).
As to `CCOC(=O)c1nnn(-c2nonc2-c2ccccc2)c1C`, the inhibition was 7.53% (inactive).
As to `Cc1c(C(=O)O)sc2nc3n(c(=O)c12)CCC(C)CC3` (stereo not given), the inhibition is -4.08% (inactive).
The same measure for `CCOC(=O)c1sc2nc3n(c(=O)c2c1C)CCC3`: -4.9% (inactive).
The value for `COc1ccc(-c2cc(NCCc3ccncc3)n3ncnc3n2)cc1` was -2.4% (inactive); that for `COc1ccc(-c2cc(NCc3ccccn3)n3ncnc3n2)cc1` was 65.8% (inactive); that for `COc1ccc(NC(=O)Cn2c(=O)n(-c3ccc(OC)cc3OC)c(=O)c3c(C)c(C)sc32)cc1` was -0.67% (inactive).
The same measure for `CC(C)N(CC(N)=O)c1ccc(S(=O)(=O)N2CCCC2)cn1`: -5.77% (inactive).
Take `NC(=O)C1CCN(C(=O)COc2ccc3ccc(=O)oc3c2)CC1`: the inhibition is -9.39% (inactive).
For `CCOC(=O)C1=C(C)Nc2nc(SCC)nn2C1c1ccc(OC)cc1` (stereo not given), the inhibition is 5.22% (inactive).
As for `CCOC(=O)C1=C(C)Nc2nc(SC)nn2C1c1ccc(C(=O)OC)cc1` (stereo not given), the inhibition was -5.54% (inactive).
The same measure for `O=C(NCc1ccccc1)c1nccnc1CO`: 0.4% (inactive).
The same measure for `CN(C)S(=O)(=O)c1ccc(C(=O)NCc2nnc(SCC(=O)c3ccccc3)o2)cc1`: -10.3% (inactive); for `COc1cc(O)c(C(CCN2CCCC(C)C2)c2cc(OC)c(OC)c(OC)c2)c(OC)c1` (stereo not given): -1.23% (inactive); for `O=C(Nc1ccc(-c2nc3ccccc3s2)cc1)c1cc(-n2cnnc2)ccc1Cl`: -1.18% (inactive).
Turning to `Cc1ccc(-c2nc3ccccc3s2)cc1NC(=O)c1cc(-n2cnnc2)ccc1Cl`, the inhibition is 3.06% (inactive).
In the case of `Cc1cc(C)c(NC(=O)Cn2ncc3ccccc32)c(C)c1`, the inhibition is -0.59% (inactive).
The same measure for `COC(=O)c1ccc(OC(=O)c2cccs2)cc1`: 19.3% (inactive); for `Cc1ccc(N2C(=O)C3CCCN3C2=S)c(C)c1` (stereo not given): 5.68% (inactive); for `NS(=O)(=O)c1ccc(S(=O)(=O)c2ccccc2)nc1`: 1.3% (inactive).
Consider `Nc1ncc([N+](=O)[O-])cc1S(=O)(=O)c1ccccc1`, for which the inhibition was 2.55% (inactive).
The same measure for `C#CCNC(=O)C1=C[C@@H](C)C[C@@H](OCc2ccc(CO)cc2)O1`: 2.19% (inactive).
As to `COc1ccc(-c2cc(-n3c(C(F)(F)F)nc4ccccc43)n(CCC#N)n2)cc1`, the inhibition is 5.23% (inactive).
The same measure for `COc1ccc(-c2cc3nc(-c4ccccc4)cc(N4CCC(O)CC4)n3n2)cc1`: 8.92% (inactive).
The same measure for `Cc1ccc(S(=O)(=O)Nc2c(C)n(C)n(-c3ccccc3)c2=O)cc1C(=O)NCc1ccccc1`: -5.64% (inactive); for `Cc1nc2ccc(N=NC3=C(O)CC(C)(C)CC3=O)cc2s1`: 1.45% (inactive); for `COc1ccc(N=NC2=C(O)CC(C)(C)CC2=O)cc1`: -3.64% (inactive).
The same measure for `COc1ccc(CCN2CC(O)=C(c3nc(C)cs3)C2=N)cc1OC`: 7.01% (inactive); for `COc1cccc(OCc2cc(C(=O)NCCN3CCCCC3CO)no2)c1` (stereo not given): -19.8% (inactive).
As to `Cc1ccc(NNc2c(C)nc3ccccc3nc2=O)cc1`, the inhibition is 42.5% (inactive).
The value for `Cc1ccc2nc(-c3ccccc3)c(-c3ccccc3)nc2c1` was 2.44% (inactive).
The value for `O=C(Nc1ccc(S(=O)(=O)Nc2ncccn2)cc1)c1ccco1` was -1.81% (inactive); that for `COc1ccc(/C=C2\SC(=O)N(CCNC(=O)Cn3[nH]c(=O)c4ccccc4c3=O)C2=O)cc1` was 1.03% (inactive); that for `COc1ccc(C2SCC(=O)N2c2ccc(C)cc2)cc1` (stereo not given) was -1.14% (inactive).
The value for `COc1ccc(C2CC(c3cccs3)=NN2S(C)(=O)=O)cc1` (stereo not given) was -0.06% (inactive); that for `O=C(O)C1CC(c2ccccc2)=Nc2ccccc2S1` (stereo not given) was 13.4% (inactive).
In the case of `CCC(=O)N1N=C(c2ccccc2)CC1c1ccc([N+](=O)[O-])cc1` (stereo not given), the inhibition was 2.69% (inactive).
The value for `COc1ccc(O)c(C2=Nc3ccccc3N=C(c3cccs3)C2)c1` was -0.29% (inactive).
The value for `O=C(Nc1ccccc1)N1CCC(O)(c2cccc(C(F)(F)F)c2)CC1` was 1.21% (inactive).
The same measure for `CCN(CC)CCCN=C1N[C@@H](c2cccc(F)c2)C(C(=O)OC)=C(C)N1Cc1ccccc1`: -0.31% (inactive).
As for `CC(C)C(NC(=O)OCc1ccccc1)C(=O)OCC(=O)NCc1ccco1` (stereo not given), the inhibition was 8.7% (inactive).
The value for `Cc1ccc(C(=O)NNC(=O)c2cccc(C)c2)cc1` was -4.89% (inactive); that for `CCOc1ccc(S(=O)(=O)Nc2ncn[nH]2)cc1` was 1.15% (inactive).
On to `CCOC(=O)c1c(C)n(C)c2ccc(OC(=O)c3ccc([N+](=O)[O-])cc3)cc12`, for which the inhibition is 25.7% (inactive).
The same measure for `COc1ccc2c(c1)c(C(C)=O)c(C)n2C`: 4.3% (inactive); for `CC12CCC(=O)N1C(C(=O)N1CCN(c3ccc(C(F)(F)F)cc3[N+](=O)[O-])CC1)CS2` (stereo not given): 4.09% (inactive).
The value for `CC1(c2nnc(-c3ccccc3)o2)CC(c2ccccc2)=NO1` (stereo not given) was 4.65% (inactive).
The same measure for `CC1(c2nnc(-c3ccccc3)o2)CC(c2ccncc2)=NO1` (stereo not given): 10.1% (inactive).
As for `Cc1nc(C)c(-c2csc(Nc3ccccn3)n2)s1`, the inhibition was 5.67% (inactive).
The value for `O=S(=O)(c1cccc2cccnc12)N1CCN(c2ccccn2)CC1` was -2.85% (inactive); that for `COc1ccc(S(=O)(=O)N2CCN(CC(=O)Nc3ccccc3OC)CC2)cc1` was 5.95% (inactive).
The same measure for `FC(F)Oc1ccc(NC(=S)Nn2cnnc2)cc1`: -3% (inactive); for `COc1ccc(CNC(=O)C[C@H]2C(=O)N(c3ccccc3)C[C@@H]2Cc2ccccc2)cc1`: 0.74% (inactive); for `CC1Cc2ccccc2N1C(=O)CSc1nc2ccccc2n1CC(=O)N1CCOCC1` (stereo not given): 7.22% (inactive).
Take `C=CCNC(=O)c1onc(CSc2ccc(Cl)cc2)c1C(=O)NCC=C`: the inhibition is 27.7% (inactive).
Take `C=CCNC(=O)c1onc(CSc2ccc(OC)cc2)c1C(=O)O`: the inhibition was 4.85% (inactive).
On to `CCN(CC)S(=O)(=O)c1ccc(N2CCCC2)c(NC(=O)C2=COCCO2)c1`, for which the inhibition was -7.17% (inactive).
The value for `Cn1c(CSCc2ccc(F)cc2)n[nH]c1=S` was -6.48% (inactive); that for `FC(F)(F)c1cccc(-c2cc(C3CCNCC3)[nH]n2)c1` was 6.36% (inactive).
The value for `COC(=O)CCN1CCC(c2cc(-c3cccc(C(F)(F)F)c3)n[nH]2)CC1` was 5.38% (inactive); that for `O=C(CC1C(=O)NCCN1Cc1ccc(F)cc1)NCCCn1cccn1` (stereo not given) was -1% (inactive); that for `O=S(=O)(NCCc1cn2ccccc2n1)c1ccc2c(c1)OCCO2` was -2.59% (inactive).
For the compound `Cc1c(C(=O)NCc2ccc(S(N)(=O)=O)cc2)oc2ccc(Cl)cc12`, the inhibition was -4.55% (inactive).
The same measure for `COc1cc2nc(Nc3cccc(F)c3)nc(N)c2cc1OC`: 34.9% (inactive); for `COc1cc2nc(Nc3ccc(F)cc3)nc(N)c2cc1OC`: 23.2% (inactive); for `COc1cc2nc(N3CCN(C(=O)c4ccco4)CC3)nc(N)c2cc1OC`: -7.62% (inactive) and 1.49% (inactive).
Consider `COc1cc2nc(N3CCNCC3)nc(N)c2cc1OC`, for which the inhibition was -16.4% (inactive).
